Bioassay records (PubChem BioAssay)
mcGAS inh = inhibitors of mouse cGAS; Q8C6L5; inhibition, % at 12.5 µM; AID 1259399; 160,000 compounds, 0.15% hits; recombinant cGAS, Kinase-Glo ATP depletion luminescence
Target sequence (Q8C6L5 whole entry, looked up): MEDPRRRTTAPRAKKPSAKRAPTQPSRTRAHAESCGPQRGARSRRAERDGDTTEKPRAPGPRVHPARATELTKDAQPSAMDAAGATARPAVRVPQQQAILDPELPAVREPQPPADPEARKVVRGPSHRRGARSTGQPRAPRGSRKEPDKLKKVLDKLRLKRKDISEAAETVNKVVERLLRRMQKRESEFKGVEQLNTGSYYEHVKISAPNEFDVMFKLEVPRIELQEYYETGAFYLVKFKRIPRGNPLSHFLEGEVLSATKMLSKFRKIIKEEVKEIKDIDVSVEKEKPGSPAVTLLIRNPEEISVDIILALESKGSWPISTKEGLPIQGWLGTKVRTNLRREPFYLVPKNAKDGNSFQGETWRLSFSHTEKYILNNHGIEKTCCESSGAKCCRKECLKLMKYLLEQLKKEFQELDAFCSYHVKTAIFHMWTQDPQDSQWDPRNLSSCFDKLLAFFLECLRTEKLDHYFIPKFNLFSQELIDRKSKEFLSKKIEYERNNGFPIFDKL
hcGAS lum = inhibitors of human cGAS | inhibition, % at 12.5 µM | recombinant h-cGAS, ATP depletion, Kinase-Glo luminescence | 290,000 compounds, 0.081% hits | Q8N884
NPYLR7 ag = mosquito NPYLR7 agonism. HEK293T NPYLR7/Galpha15, GCaMP6s calcium fluorescence. activation, % at 10 µM. 270,000 compounds, 0.15% hits. AID 1259423; in the data active = activation above about 40%
Of the large screens only hits and unclear results are named; the others gave an inactive call; ! = a repeat was not active. This is a sample that favours compounds with a hit; in the whole collection about 0.24% have one here. Rule as the data show it, unless noted: active = inhibition above about 40%; inactive = the rest.

O=c1c(-c2ccc(O)cc2)coc2cc(O)cc(O)c12	none
CC(C)C(C(=O)O)N1C(=O)/C(=C/c2ccc(O)cc2)SC1=S (stereo not drawn)	NPYLR7 ag 68
CCOC(=O)N1CCN(c2ccc(/C=C(\C#N)c3nc4ccccc4s3)o2)CC1	none (no result: mcGAS inh)
Cc1[nH]cnc1CN(C)C(C)C(=O)N(C)C (stereo not drawn)	none (no result: mcGAS inh)
N=C1C(c2nc3ccccc3s2)C(=O)CN1N1C(=O)c2ccccc2C1=O (stereo not drawn)	mcGAS inh 43
CC(=O)c1c(C)[nH]c(C(=O)Cn2cc(C(F)(F)F)cc(Cl)c2=O)c1C	hcGAS lum 74
COc1ccc2oc(=O)c(-c3nnc(Nc4cc(Cl)ccc4OC)s3)cc2c1	NPYLR7 ag 56
Cc1cc(O)c(C=O)c(O)c1C(=O)O	hcGAS lum 56 (no result: mcGAS inh)
CC1/C(=C/c2cn(C)c(=O)n(C)c2=O)C(=O)c2c(O)ccc(F)c21 (stereo not drawn)	none (no result: mcGAS inh)
c1cncc(COC2CCN(Cc3ccnc4ccccc34)CC2)c1	none (no result: mcGAS inh)
COc1cc(/C=C2\C(=N)N3N=CSC3=NC2=O)ccc1OC(=O)c1cccc(C)c1	none (no result: mcGAS inh)
COc1ccc(C=CC(=O)c2cccs2)cc1O	mcGAS inh 55
Cc1cc(C)n(CC(=O)N2CCCC(CCC(=O)N3CCN(c4ccccn4)CC3)C2)n1 (stereo not drawn)	none (no result: mcGAS inh, NPYLR7 ag)
COCCN(Cc1c(C)nn(C)c1C)C(=O)[C@H]1Cc2ccccc2CN1	none (no result: mcGAS inh)
CCN(CC)CCN(C(=O)c1ccnn1C)c1nc2ccc(C)cc2s1	none (no result: NPYLR7 ag)
NC(=S)N/N=c1\oc2ccccc2cc1-c1nc2ccccc2[nH]1	none (no result: mcGAS inh)
CN(C)Cc1ccc2ccc3cccc4ccc1c2c34	hcGAS lum 84 (no result: mcGAS inh)
COc1ccc(-c2cc3ccc4c(c3oc2=O)CN(C2CCS(=O)(=O)C2)CO4)c(OC)c1 (stereo not drawn)	none
O=c1[nH]c(C23CC4CC(CC(C4)C2)C3)nc2c1CCNC2	none (no result: NPYLR7 ag)
CN1C(=CC=C2C(=O)CC(C)(C)CC2=O)C(C)(C)c2ccccc21	NPYLR7 ag 298 (no result: mcGAS inh)
O=C(Nc1cccc(-c2cccc(-c3ccc4c(c3)OCCO4)n2)c1)C1CCCCC1	none
O=C1Nc2cc(C(F)(F)F)ccc2SC1CC(=O)N1CCCCCC1 (stereo not drawn)	none
CCc1ccc(-n2c(C(CC)N(Cc3ccco3)C(=O)c3ccc(Br)cc3)nc3ccccc3c2=O)cc1 (stereo not drawn)	none
Cc1nn(C)c(C)c1CCC(=O)N1CCCC(C(=O)c2ccc3c4c(cccc24)CC3)C1 (stereo not drawn)	none
Cn1ccnc1SCCn1ccnc1-c1ncc[nH]1	none
COc1ccc(CN(Cc2ccco2)C(=O)c2ccc(Cl)cc2)cc1OCc1nc(CO)cs1	none
Cc1csc(C2CCCCN2C(=O)C2CCCN(Cc3ccccc3)C2)n1 (stereo not drawn)	none (no result: mcGAS inh)
CC(C)c1ccc(/C=C2\Oc3c(ccc4c3CN(C3CCS(=O)(=O)C3)CO4)C2=O)cc1 (stereo not drawn)	none
COc1ccc(N(C(=O)Cc2ccccc2)S(=O)(=O)c2ccc(Cl)cc2)cc1	none (no result: mcGAS inh)
CC(=O)Nc1nc(COC(=O)c2[nH]c(C)c(C(=O)OC(C)C)c2C)cs1	NPYLR7 ag 46
Cc1ccc(N=c2c([N+](=O)[O-])nn(-c3ccc(Cl)cc3)n2O)cc1Br	none (no result: mcGAS inh)
CCOc1cc(Br)cc(/C=C2/NC(=S)NC2=O)c1O	none
OCC1(Cc2ccccc2Cl)CCN(Cc2cccn2-c2cccnc2)CC1	none (no result: mcGAS inh)
COc1ccc(CN2C(=O)c3ccccc3C2=O)cc1F	none (no result: mcGAS inh)
Cc1cc(C)cc(N2C(=O)CSC2c2ccc(NC(=O)CCl)cc2)c1 (stereo not drawn)	none
CC(C)N1CCc2c(sc(NC(=O)c3ccnn3C)c2-c2nc3ccccc3s2)C1	none (no result: NPYLR7 ag)
COc1ccccc1-c1cc(C(=O)NCCN2CCCC2)n2nc(-c3ccc(Cl)cc3)cc2n1	mcGAS inh 44!
CCOc1nc(Cl)c(C#N)c(-c2ccccc2)c1C#N	hcGAS lum 44.6 (no result: mcGAS inh)
Nc1ncn([C@@H]2O[C@H](CO)[C@@H](O)[C@H]2O)c(=O)n1	NPYLR7 ag 46!
CCc1nc(N=C(N)N)nc2cc(C)ccc12	NPYLR7 ag 62 (no result: mcGAS inh)
Cc1ccc2oc(-c3ccc(N)cc3)nc2c1	none
COc1ccc2c(c1)OCC(C=C(C#N)S(=O)(=O)c1ccc(Br)cc1)=C2	NPYLR7 ag 93 (no result: mcGAS inh)
COC(=O)C1CCN(C(=O)Cn2cc(C(F)(F)F)cc(Cl)c2=O)CC1	none (no result: mcGAS inh)
COc1cc(OC)cc(C(=O)Nc2nnc(SCc3ccccc3C#N)s2)c1	none
CC1CC(C)CN(Cc2nc(N)nc(N)n2)C1 (stereo not drawn)	none (no result: mcGAS inh)
Cc1csc(SCc2ccccc2C(=O)OC(C)C(=O)Nc2ncnc3nc[nH]c23)n1 (stereo not drawn)	none (no result: mcGAS inh)
Cc1cc(C)cc(-c2nc3ccccn3c2NC(=O)C(C)Cl)c1 (stereo not drawn)	none
CCN(Cc1ccc(Cl)s1)C(=O)c1ccc(OC)cc1O	none (no result: mcGAS inh)
CN(C)CCNC(=O)CN1Cc2ccc(N3CCOCC3)nc2C1=O	none
O=C(OCc1cc2c(cc1Br)OCO2)c1cccc(O)c1	none (no result: mcGAS inh)
O=C(Nc1cc(-c2ccco2)nn1-c1ccc(C(F)(F)F)cc1)c1cc(F)cc(C(F)(F)F)c1	none
O=C(O)CN1C(=O)/C(=C\c2ccc(I)cc2)SC1=S	none
O=C(CNCc1ccccc1)N1CC(=O)N(c2cccc(Cl)c2)C1	NPYLR7 ag 45.8
O=c1oc(/C=C/c2ccco2)nc2ccc(Br)cc12	mcGAS inh 45
CSc1nc2c(cnn2Cc2ccccc2)c(=O)[nH]1	none (no result: mcGAS inh)
CCN(CC)c1ccc(/C=N\Nc2nc(N3CCCCC3)nc(N3CCCCC3)n2)cc1	none
CCCc1cc(=O)n2[nH]c(COC)c(-c3ccc(C)cc3)c2n1	none (no result: mcGAS inh)
COc1ccc(/C=C2\Oc3c(ccc4c3CN(CC3CCCO3)CO4)C2=O)cc1 (stereo not drawn)	NPYLR7 ag 64
C=c1c(C#N)c2[nH]c(N)c(C#N)c(C)c-2/c1=C\c1ccc(O)cc1	mcGAS inh 71
CCN(CC)c1ccc2cc(C(N)=O)c(=NCc3ccccc3)oc2c1	none (no result: mcGAS inh)
Cc1cc2nc3c(=O)[nH]c(=O)nc-3n(CC(O)C(O)C(O)CO)c2cc1C (stereo not drawn)	NPYLR7 ag 173 (no result: mcGAS inh)
Nc1nc(Cl)nc2c1ncn2[C@@H]1O[C@H](CO)[C@@H](O)[C@H]1O	NPYLR7 ag 76 (no result: mcGAS inh)
Oc1cccc2ccc(Nc3ccccn3)nc12	hcGAS lum 57
Clc1ccc(CN2CCC(Cc3ccc(-n4cccc4)cc3)CC2)cc1Cl	none
Cc1ncsc1CN1CCC(C(=O)N2CCCCCCNC(=O)CC2)CC1	none (no result: NPYLR7 ag)
CC1=CC(C)C(C(=O)O)C(C(=O)O)C1 (stereo not drawn)	NPYLR7 ag 43
COc1cc(C2SCCN2C(=O)Nc2ccccc2)ccc1OCc1ccccc1 (stereo not drawn)	none
CN(Cc1cnc2c(-c3ccccc3)cnn2c1)Cc1noc2c1CCCC2	none (no result: mcGAS inh)
Cc1nn(C)c(N(C)C)c1CNCc1ccc2c(c1)CCCN2C	none
CN(C)c1ccc(/C=C2/SC(=S)N(CC(=O)O)C2=O)cc1	NPYLR7 ag 71
COc1ccc(OC)c(CCNc2nc3cnc(-c4cc(OC)c(OC)c(OC)c4)cc3n2C)c1	NPYLR7 ag 70
NC(=O)c1ncn(C2O[C@H](CO)[C@@H](O)[C@H]2O)c1N (stereo partly drawn)	none (no result: mcGAS inh)
